# High-throughput results from PubChem.
# This excerpt belongs to a sample that is enriched for hits.
# KDM5B inhibitor: inhibitors of human KDM5B histone demethylase | Q9UGL1 | KDM5B demethylase, FDH-coupled NADH fluorescence (FDH is formaldehyde dehydrogenase) | Potency, µM (series often up to 57.7 µM), hits mostly inhibitors | 2.6% of 220,000 active | AID 1347165; active = well fitted inhibition curve with a large enough effect; note: 0% is about no effect; nearly all actives have a fitted effect of over 70% in size
# Target sequence (Q9UGL1 whole entry, looked up): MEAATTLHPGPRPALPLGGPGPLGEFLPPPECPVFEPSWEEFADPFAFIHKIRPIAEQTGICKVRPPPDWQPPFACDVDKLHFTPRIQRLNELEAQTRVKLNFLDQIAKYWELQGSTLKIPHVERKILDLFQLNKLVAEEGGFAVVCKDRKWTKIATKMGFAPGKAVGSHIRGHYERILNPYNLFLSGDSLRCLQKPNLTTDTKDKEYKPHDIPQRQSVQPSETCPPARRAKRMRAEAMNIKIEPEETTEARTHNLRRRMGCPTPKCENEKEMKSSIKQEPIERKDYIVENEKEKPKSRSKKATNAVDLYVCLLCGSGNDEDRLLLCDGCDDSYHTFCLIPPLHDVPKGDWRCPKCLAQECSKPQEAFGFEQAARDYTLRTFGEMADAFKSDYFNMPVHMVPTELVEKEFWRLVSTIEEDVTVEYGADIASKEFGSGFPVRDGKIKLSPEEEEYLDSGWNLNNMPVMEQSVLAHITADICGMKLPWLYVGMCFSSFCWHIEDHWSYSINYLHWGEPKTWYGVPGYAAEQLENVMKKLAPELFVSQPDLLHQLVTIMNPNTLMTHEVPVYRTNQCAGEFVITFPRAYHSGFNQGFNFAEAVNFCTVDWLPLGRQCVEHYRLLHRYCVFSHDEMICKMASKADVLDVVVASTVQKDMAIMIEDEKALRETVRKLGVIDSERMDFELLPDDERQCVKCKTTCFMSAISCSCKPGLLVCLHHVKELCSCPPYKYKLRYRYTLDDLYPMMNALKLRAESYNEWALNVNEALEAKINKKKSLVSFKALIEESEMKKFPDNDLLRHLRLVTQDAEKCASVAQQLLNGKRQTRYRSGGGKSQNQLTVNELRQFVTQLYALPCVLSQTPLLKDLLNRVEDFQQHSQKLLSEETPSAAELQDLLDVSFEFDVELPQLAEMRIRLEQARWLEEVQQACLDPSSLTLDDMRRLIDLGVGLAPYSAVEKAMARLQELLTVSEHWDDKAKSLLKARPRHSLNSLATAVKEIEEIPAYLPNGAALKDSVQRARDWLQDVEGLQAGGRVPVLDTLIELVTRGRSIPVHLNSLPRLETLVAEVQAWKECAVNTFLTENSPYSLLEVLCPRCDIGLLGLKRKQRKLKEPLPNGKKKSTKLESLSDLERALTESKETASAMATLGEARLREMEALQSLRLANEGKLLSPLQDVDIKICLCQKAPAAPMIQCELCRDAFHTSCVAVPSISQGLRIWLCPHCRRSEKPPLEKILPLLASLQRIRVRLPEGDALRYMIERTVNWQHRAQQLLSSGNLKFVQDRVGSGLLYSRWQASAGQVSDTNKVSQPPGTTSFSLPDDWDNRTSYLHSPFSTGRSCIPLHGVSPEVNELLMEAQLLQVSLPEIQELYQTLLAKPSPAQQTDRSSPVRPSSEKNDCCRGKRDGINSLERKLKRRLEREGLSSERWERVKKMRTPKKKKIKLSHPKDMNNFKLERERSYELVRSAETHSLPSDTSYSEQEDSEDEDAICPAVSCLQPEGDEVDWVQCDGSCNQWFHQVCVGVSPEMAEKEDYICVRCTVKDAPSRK
#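 KDM5BΔAP (200 nM final) in 50 mM HEPES pH 7.5, 0.01% Tween-20 was preincubated 10 min at RT with compound over a concentration range. Substrate mix (H3K4me3 12.5 µM, α-KG 25 µM, Fe²⁺, ascorbate, NAD⁺, FDH) was added, and NADH fluorescence change over 30 min gave dose-response curves.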
# An asterisk follows results filed as active; i = inactive. Potency is the fitted concentration of half-maximal effect.
SMILES,KDM5B inhibitor
CC(NC(=O)c1ccc2c(c1)NC(=O)CS2)c1ccc2c(c1)CC(=O)N2 (stereo not drawn),i
CCCc1cc(=O)n2[nH]c(NC(=O)C3CCCCC3)nc2n1,i
CN(C)C(=O)c1n[nH]c2c1CN(C(=O)c1cccc(Cl)c1)CC2,i
COc1cccc(CNC(=O)C2CCN(c3nc4ccccc4o3)CC2)c1,i
Cc1cc(OC(=O)c2ccc(CSc3ccc(Cl)cc3)cc2)ccc1C(C)C,i
COC(=O)C(=O)N[C@H]1C[C@@H](Cc2cc(-c3ccc(OC)cc3)on2)C1(C)C,i
O=C(CCc1ncc(-c2ccc(Cl)cc2Cl)o1)NCC1CCCO1 (stereo not drawn),i
COc1ccc(-c2cc(N3CCC(NC(=O)COc4ccccc4C)CC3)n[nH]2)cc1,15.8µM*
CC(C#N)(NC(=O)COc1ccccc1C(F)(F)F)C1CC1 (stereo not drawn),i
CCCCNC(=O)Cc1csc2nc(C)c(-c3cc(C)n(-c4cccc(C)c4C)n3)c(=O)n12,28.2µM*
Cc1cc(C)n(CCC(=O)NCC2Cn3cccc3C(=O)N2Cc2ccccc2)n1 (stereo not drawn),i
COC(=O)c1ccc(/C=N/OCc2ccc(C#N)cc2)cc1,i
CN(C)C(=O)C(Cl)c1ccccc1 (stereo not drawn),i
CC(=O)Nc1ccc(-c2nc(N3CCCCC3)sc2C)cc1,i
COC1CN(C2CCN(C(=O)c3cccnc3C)CC2)C12CCOCC2 (stereo not drawn),i
COc1cccc(CN[C@H]2[C@H](O)[C@H](O)C[C@@H]2c2ccc(C(F)(F)F)nc2)c1,i
C[S+](=O)([O-])N1CCCC(c2nnc3n2CCNC3)C1 (stereo not drawn),i
CN(C)C[C@@H]1CN(Cc2ccccn2)C[C@H]1NC(=O)c1ccc(Cl)s1,i
Cc1cccc(C(CC(=O)Nc2cccc(-c3ccno3)c2)n2cccc2)c1 (stereo not drawn),i
CC(=O)Nc1cccc(-c2ncc3c(n2)OCCN(CC2CC2)C3=O)c1,31.6µM*
CCCn1ccc2sc(C)c(C(=O)NCc3ccccc3)c2c1=O,i
Cc1ccc(NC(=O)N2CCCC(c3nc(-c4ccc(F)cc4)no3)C2)cc1 (stereo not drawn),i
CN(C)C(=O)C1CCc2nnc(CNC(=O)c3ccc(Cl)cc3Cl)n21 (stereo not drawn),i
CC(=O)N1CCCC(c2nn(C)c(=O)n2C2CCCC2)C1 (stereo not drawn),i
COC(=O)[C@@H]1Cc2c([nH]c3ccccc23)[C@H]2C[C@@H](NC3CC3)C[C@@H](c3ccc(F)cc3)N21,i
SMILES,KDM5B inhibitor
Cc1nn2c(-c3ccco3)ccnc2c1-c1ccc(Br)cc1,i
Cc1nc2ccccc2nc1SCC(=O)Nc1ccccc1OC(F)F,i
CNC(=O)c1ccc2c(c1)OCCN(c1ccccc1)C2,i
COC(=O)NNC(=S)Nc1cccc(C)c1,i
Cc1cc(=O)n(CC(=O)Nc2ccc(Cl)cc2F)c(N(C)Cc2ccccc2)n1,i
NCc1cccc(-c2cc(C(F)(F)F)ccc2Cl)c1,89.1µM*
CCCCCCCC1CCC(c2ccc(C(=O)CCN(C)C)cc2)CC1 (stereo not drawn),i
Cn1nccc1C(=O)N1CCC(OC2CCN(Cc3cccnc3)CC2)CC1,i
Cc1cc2cc(-c3c(C)noc3C)nc(-c3ccc([S+](C)(=O)[O-])cc3)c2o1,35.5µM*
CN(C)C[C@@H]1CN(c2ncccn2)C[C@H]1NC(=O)CCn1cccn1,28.2µM*
CCCNc1nc2c(c(=O)n(C)c(=O)n2C)n1CC,i
CCn1c(C2CCN(S(=O)(=O)c3cccc(Br)c3)CC2)nn(C)c1=O,i
Cc1cc(-c2ccc(S(=O)(=O)Nc3cccc(Cl)c3C)s2)on1,i
CCCNC(=O)c1cccc(CNCc2ccsc2)c1,i
O=C(Cn1nnc2sc(-c3ccccc3)cc2c1=O)Nc1cccc(Cl)c1,i
Cc1ccc(NC(=O)c2cc3n(n2)CC(c2ccc4c(c2)OCO4)OC3)cc1Cl (stereo not drawn),28.2µM*
Cc1ccc2nc(C)c(C(=O)NC(C)c3ccccc3)cc2c1 (stereo not drawn),i
CN(C)c1ccc(CC(=O)N2CC[C@@](C)(O)[C@@H](O)C2)cc1,i
CC(C)OCCCNC(=O)Cn1ccc2ccc(Cl)cc21,i
CC(C)(C)c1nc(C(=O)N2CCOCC2)n2ccncc12,89.1µM*
COc1ccc(-c2[nH]nc3ncc(-c4ccccc4F)nc23)cc1F,i
CC(=O)Nc1cccc(-c2cc3c(ccn3Cc3ccncc3)c(N3CCOCC3)n2)c1,28.2µM*
Cc1ccccc1CN1C(=O)c2ccccc2Sc2ccc(C(=O)NCc3cccs3)cc21,i
CO[C@H]1C(=O)N(C(C)C)[C@H]1C1CCN(C(=O)Cn2nc(C(F)(F)F)cc2C)CC1,i
O=C(NCc1cccs1)c1ccc2c(c1)N(Cc1ccccc1)C(=O)CS2=O (stereo not drawn),i
Cc1nc(NC(=O)C2CC(=O)N(CC(C)C)C2)sc1C (stereo not drawn),i
Cn1ccc2c(C(=O)NCCC(N)=O)nc(-c3cccc(C(F)(F)F)c3)cc21,14.1µM*
CC1=NS(=O)(=O)N(Cc2ccccc2)C=C1C(=O)OCc1nc(-c2ccc3c(c2)OCO3)no1,i
